# Assay results: PubChem BioAssay AID1159580 (chemical genetic matrix, 2015)
# Values joined by “and” are separate entries in the source; they are usually repeats but may differ in a detail not shown here. Identical values can stand only once. Among all 5,500 compounds or so, about 2,000 (36%) were called active. About 18% were inconclusive and are not listed. Rule as the data show it: active = normalized growth mostly below about 0.91 (no sharp cut-off); inconclusive = no clear call, values can overlap the other calls; inactive = mostly above about 0.92. This is one part of the list.
# Test: chemical genetic growth profiling, strain panel (AID 1159580);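 also: tested at 20 µM; growth read once vehicle control cultures reached saturation at 30 °C; 1 = growth at the plate median or of vehicle wells; lower values mean less growth of the strain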
# Settings: S. cerevisiae deletion strains, growth OD
smiles,measurement,setting,value
COc1c(OC)c2occc2c2oc(=O)ccc12,normalized growth,"locus YAL021C, strain ccr4, stronger effect = lower value",0.988 (inactive)
same,normalized growth,"locus YAL026C, strain drs2, stronger effect = lower value",0.987 (inactive)
same,normalized growth,"locus YAL030W, strain snc1, stronger effect = lower value",0.99 (inactive)
same,normalized growth,"locus YBL061C, strain skt5, stronger effect = lower value",0.979 (inactive)
same,normalized growth,"locus YBR009C, strain hhf1, stronger effect = lower value",0.958 (inactive)
same,normalized growth,"locus YBR021W, strain FUR4, stronger effect = lower value",1.01 (inactive)
same,normalized growth,"locus YBR023C, strain chs3, stronger effect = lower value",0.976 (inactive)
same,normalized growth,"locus YBR171W, strain sec66, stronger effect = lower value",0.973 (inactive)
same,normalized growth,"locus YBR229C, strain ROT2, stronger effect = lower value",0.967 (inactive)
same,normalized growth,"locus YBR231C, strain swc5, stronger effect = lower value",0.96 (inactive)
same,normalized growth,"locus YBR279W, strain paf1, stronger effect = lower value",0.973 (inactive)
same,normalized growth,"locus YCL011C, strain gbp2, stronger effect = lower value",0.979 (inactive)
same,normalized growth,"locus YCL016C, strain dcc1, stronger effect = lower value",0.98 (inactive)
same,normalized growth,"locus YCL029C, strain bik1, stronger effect = lower value",0.983 (inactive)
same,normalized growth,"locus YCL061C, strain MRC1, stronger effect = lower value",0.978 (inactive)
same,normalized growth,"locus YCL069W, strain vba3, stronger effect = lower value",0.989 (inactive)
same,normalized growth,"locus YCR088W, strain abp1, stronger effect = lower value",0.987 (inactive)
same,normalized growth,"locus YDL005C, strain med2, stronger effect = lower value",0.998 (inactive)
same,normalized growth,"locus YDL035C, strain GPR1, stronger effect = lower value",0.924 (inactive)
same,normalized growth,"locus YDL040C, strain nat1, stronger effect = lower value",0.981 (inactive)
same,normalized growth,"locus YDL074C, strain BRE1, stronger effect = lower value",0.86 (inactive)
same,normalized growth,"locus YDL101C, strain DUN1, stronger effect = lower value",0.949 (inactive)
same,normalized growth,"locus YDL134C, strain PPH21, stronger effect = lower value",0.948 (inactive)
same,normalized growth,"locus YDL185W, strain tfp1, stronger effect = lower value",0.945 (inactive)
same,normalized growth,"locus YDL192W, strain arf1, stronger effect = lower value",0.866 (active)
same,normalized growth,"locus YDR001C, strain nth1, stronger effect = lower value",0.973 (inactive)
same,normalized growth,"locus YDR069C, strain doa4, stronger effect = lower value",1 (inactive)
same,normalized growth,"locus YDR101C, strain arx1, stronger effect = lower value",0.927 (inactive)
same,normalized growth,"locus YDR137W, strain rgp1, stronger effect = lower value",0.952 (inactive)
same,normalized growth,"locus YDR159W, strain sac3, stronger effect = lower value",1.01 (inactive)
same,normalized growth,"locus YDR162C, strain NBP2, stronger effect = lower value",0.822 (active)
same,normalized growth,"locus YDR195W, strain ref2",1.14 [resistant] (active)
same,normalized growth,"locus YDR297W, strain sur2, stronger effect = lower value",0.974 (inactive)
same,normalized growth,"locus YDR318W, strain mcm21, stronger effect = lower value",0.95 (inactive)
same,normalized growth,"locus YDR334W, strain swr1, stronger effect = lower value",0.967 (inactive)
same,normalized growth,"locus YDR335W, strain msn5, stronger effect = lower value",0.978 (inactive)
same,normalized growth,"locus YDR388W, stronger effect = lower value",0.959 (inactive)
same,normalized growth,"locus YDR392W, strain spt3, stronger effect = lower value",0.765 (inactive)
same,normalized growth,"locus YDR502C, strain sam2, stronger effect = lower value",0.918 (active)
same,normalized growth,"locus YEL003W, strain gim4, stronger effect = lower value",0.982 (inactive)
same,normalized growth,"locus YEL037C, strain rad23, stronger effect = lower value",0.981 (inactive)
same,normalized growth,"locus YEL061C, strain CIN8 (second series), stronger effect = lower value",0.984 (inactive)
same,normalized growth,"locus YEL061C, strain CIN8, stronger effect = lower value",0.963 (inactive)
same,normalized growth,"locus YER015W, strain faa2, stronger effect = lower value",0.972 (inactive)
same,normalized growth,"locus YER016W, strain bim1, stronger effect = lower value",0.984 (inactive)
same,normalized growth,"locus YER110C, stronger effect = lower value",0.949 (inactive)
same,normalized growth,"locus YER111C, strain swi4, stronger effect = lower value",0.992 (inactive)
same,normalized growth,"locus YER155C, strain BEM2 (second series), stronger effect = lower value",0.832 (active)
same,normalized growth,"locus YER155C, strain BEM2, stronger effect = lower value",0.962 (inactive)
same,normalized growth,"locus YER167W, strain BCK2, stronger effect = lower value",0.97 (inactive)
same,normalized growth,"locus YFR010W, strain ubp6, stronger effect = lower value",0.98 (inactive)
same,normalized growth,"locus YGL078C, strain dbp3, stronger effect = lower value",0.979 (inactive)
same,normalized growth,"locus YGL086W, strain mad1, stronger effect = lower value",0.937 (inactive)
same,normalized growth,"locus YGL167C, strain pmr1, stronger effect = lower value",0.975 (inactive)
same,normalized growth,"locus YGL173C, strain kem1, stronger effect = lower value",0.986 (inactive)
same,normalized growth,"locus YGL227W, strain vid30, stronger effect = lower value",0.994 (inactive)
same,normalized growth,"locus YGL240W, strain doc1, stronger effect = lower value",0.931 (inactive)
same,normalized growth,"locus YGL248W, strain PDE1, stronger effect = lower value",0.95 (inactive)
same,normalized growth,"locus YGL253W, strain hxk2, stronger effect = lower value",0.956 (inactive)
same,normalized growth,"locus YGR078C, strain PAC10, stronger effect = lower value",0.882 (inactive)
same,normalized growth,"locus YGR135W, strain pre9, stronger effect = lower value",0.881 (active)
same,normalized growth,"locus YGR252W, strain gcn5, stronger effect = lower value",0.802 (inactive)
same,normalized growth,"locus YHR013C, strain ard1, stronger effect = lower value",1.01 (inactive)
same,normalized growth,"locus YHR027C, strain rpn1, stronger effect = lower value",0.984 (inactive)
same,normalized growth,"locus YHR030C, strain SLT2, stronger effect = lower value",0.945 (inactive) and 0.955 (inactive)
same,normalized growth,"locus YHR079C, strain IRE1 (second series), stronger effect = lower value",0.977 (inactive)
same,normalized growth,"locus YHR079C, strain IRE1, stronger effect = lower value",0.944 (inactive)
same,normalized growth,"locus YHR094C, strain hxt1, stronger effect = lower value",0.985 (inactive)
same,normalized growth,"locus YHR129C, strain ARP1, stronger effect = lower value",0.959 (inactive)
same,normalized growth,"locus YHR142W, strain chs7, stronger effect = lower value",0.904 (inactive)
same,normalized growth,"locus YHR200W, strain rpn10, stronger effect = lower value",0.923 (inactive)
same,normalized growth,"locus YIL066C, strain RNR3, stronger effect = lower value",0.88 (inactive)
same,normalized growth,"locus YIL073C, strain SPO22, stronger effect = lower value",0.955 (inactive)
same,normalized growth,"locus YIL125W, strain kgd1, stronger effect = lower value",0.979 (inactive)
same,normalized growth,"locus YIR030C, strain dcg1, stronger effect = lower value",0.962 (inactive)
same,normalized growth,"locus YJL092W, strain hpr5, stronger effect = lower value",0.972 (inactive)
same,normalized growth,"locus YJL095W, strain BCK1 (second series), stronger effect = lower value",0.974 (inactive)
same,normalized growth,"locus YJL095W, strain BCK1, stronger effect = lower value",0.785 (active) and 0.957 (inactive)
same,normalized growth,"locus YJL115W, strain asf1, stronger effect = lower value",0.984 (inactive)
same,normalized growth,"locus YJL129C, strain trk1, stronger effect = lower value",0.993 (inactive)
same,normalized growth,"locus YJL134W, strain LCB3, stronger effect = lower value",0.967 (inactive)
same,normalized growth,"locus YJL154C, strain vps35, stronger effect = lower value",0.987 (inactive)
same,normalized growth,"locus YJL164C, strain tpk1, stronger effect = lower value",0.966 (inactive)
same,normalized growth,"locus YJL166W, strain qcr8, stronger effect = lower value",0.945 (inactive)
same,normalized growth,"locus YJL168C, strain set2, stronger effect = lower value",0.977 (inactive)
same,normalized growth,"locus YJL187C, strain SWE1 (second series), stronger effect = lower value",0.947 (inactive)
same,normalized growth,"locus YJL187C, strain SWE1, stronger effect = lower value",0.973 (inactive)
same,normalized growth,"locus YJR043C, strain POL32, stronger effect = lower value",0.887 (inactive)
